# Measurements reported in PMC7862700, “An all-to-all approach to the identification of sequence-specific readers for epigenetic DNA modifications on cytosine”.
# Experiments:
# Assay in all cases: DAPPL (digital affinity profiling via proximity ligation, sequencing); 10 mM Tris-HCl pH 7.5, 50 mM NaCl, 1 mM DTT, 4% glycerol, room temperature, 30 min; GST-TFs on glutathione beads, 16-mer random dsDNA library, 0.1% formaldehyde crosslink after washing; high values mean tight binding
# Conditions in all cases: protein: recombinant; tags: N-terminal GST; dsDNA, one strand shown
# FLI1 = biological target: T1, FLI1 (Homo sapiens, UniProt Q01543 1-452)
# T1 sequence: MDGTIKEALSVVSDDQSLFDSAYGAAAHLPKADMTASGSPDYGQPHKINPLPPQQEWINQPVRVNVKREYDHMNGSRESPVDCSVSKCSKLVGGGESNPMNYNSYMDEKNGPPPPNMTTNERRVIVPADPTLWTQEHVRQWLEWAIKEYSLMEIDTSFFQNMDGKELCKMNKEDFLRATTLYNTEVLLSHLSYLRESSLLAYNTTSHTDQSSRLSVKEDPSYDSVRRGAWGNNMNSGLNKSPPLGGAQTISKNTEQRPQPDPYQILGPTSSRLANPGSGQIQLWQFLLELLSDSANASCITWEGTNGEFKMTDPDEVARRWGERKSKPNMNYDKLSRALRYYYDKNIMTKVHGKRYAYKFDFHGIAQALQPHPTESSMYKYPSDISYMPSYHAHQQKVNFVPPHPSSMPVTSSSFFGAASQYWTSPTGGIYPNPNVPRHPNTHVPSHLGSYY
# In short: (§1)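 Binding signal is given per hexamer as its read frequency for a factor divided by its frequency in the tag-only sample. GST-fused human transcription factors were expressed in yeast, captured on glutathione beads, barcoded with DNA and pooled with that sample, then incubated with 200 nmole of a 16-mer random double-stranded DNA library in Tris/NaCl/DTT/glycerol buffer for 30 min at room temperature. The pools were then washed, crosslinked, proximity-ligated, amplified by PCR and sequenced on an Illumina NextSeq500.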
# ELK1 = biological target: T2, ELK1 (Homo sapiens, UniProt P19419 1-428)
# T2 sequence: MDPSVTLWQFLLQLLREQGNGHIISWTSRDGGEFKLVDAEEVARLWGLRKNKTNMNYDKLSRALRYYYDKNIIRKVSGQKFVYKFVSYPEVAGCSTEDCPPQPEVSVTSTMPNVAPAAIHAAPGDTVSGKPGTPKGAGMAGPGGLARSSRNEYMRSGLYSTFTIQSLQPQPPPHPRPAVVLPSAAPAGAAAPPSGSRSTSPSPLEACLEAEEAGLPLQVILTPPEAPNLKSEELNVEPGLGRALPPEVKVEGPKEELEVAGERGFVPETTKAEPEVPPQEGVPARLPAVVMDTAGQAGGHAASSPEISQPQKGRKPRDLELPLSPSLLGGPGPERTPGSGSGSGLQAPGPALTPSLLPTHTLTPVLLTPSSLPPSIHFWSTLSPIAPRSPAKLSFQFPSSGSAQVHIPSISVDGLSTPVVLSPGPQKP
# In short: as §1
# GABPA = biological target: T3, GABPA (Homo sapiens, UniProt Q06546 1-454)
# T3 sequence: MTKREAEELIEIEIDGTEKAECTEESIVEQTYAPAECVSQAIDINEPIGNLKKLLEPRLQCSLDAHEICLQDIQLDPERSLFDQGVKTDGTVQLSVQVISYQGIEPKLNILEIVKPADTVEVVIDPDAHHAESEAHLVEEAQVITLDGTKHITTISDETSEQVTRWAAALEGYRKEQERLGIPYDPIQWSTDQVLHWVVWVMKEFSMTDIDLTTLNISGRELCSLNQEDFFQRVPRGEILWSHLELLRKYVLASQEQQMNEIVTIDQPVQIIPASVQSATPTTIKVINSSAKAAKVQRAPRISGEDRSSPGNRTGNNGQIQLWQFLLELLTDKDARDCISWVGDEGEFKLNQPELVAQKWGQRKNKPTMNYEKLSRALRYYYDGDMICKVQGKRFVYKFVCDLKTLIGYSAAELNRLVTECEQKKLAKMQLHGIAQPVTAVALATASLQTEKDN
# In short: as §1
# ERG = biological target: T4, ERG (Homo sapiens, UniProt P11308 1-479)
# T4 sequence: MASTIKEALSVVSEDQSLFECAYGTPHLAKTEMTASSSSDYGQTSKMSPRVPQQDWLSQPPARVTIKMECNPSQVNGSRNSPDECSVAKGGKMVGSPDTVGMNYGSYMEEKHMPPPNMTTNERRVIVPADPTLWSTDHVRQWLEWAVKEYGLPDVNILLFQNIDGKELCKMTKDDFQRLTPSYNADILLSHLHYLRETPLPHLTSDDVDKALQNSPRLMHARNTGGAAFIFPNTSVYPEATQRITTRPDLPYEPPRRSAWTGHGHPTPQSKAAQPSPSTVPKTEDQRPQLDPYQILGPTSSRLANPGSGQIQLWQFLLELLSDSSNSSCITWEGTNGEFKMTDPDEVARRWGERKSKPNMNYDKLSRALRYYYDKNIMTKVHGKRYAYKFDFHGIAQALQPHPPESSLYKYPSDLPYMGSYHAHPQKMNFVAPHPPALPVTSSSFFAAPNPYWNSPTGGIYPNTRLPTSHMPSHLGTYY
# In short: as §1
# ELF1 = ELF1 (Homo sapiens, UniProt P32519 1-619)
# Sequence of ELF1 (P32519 whole entry): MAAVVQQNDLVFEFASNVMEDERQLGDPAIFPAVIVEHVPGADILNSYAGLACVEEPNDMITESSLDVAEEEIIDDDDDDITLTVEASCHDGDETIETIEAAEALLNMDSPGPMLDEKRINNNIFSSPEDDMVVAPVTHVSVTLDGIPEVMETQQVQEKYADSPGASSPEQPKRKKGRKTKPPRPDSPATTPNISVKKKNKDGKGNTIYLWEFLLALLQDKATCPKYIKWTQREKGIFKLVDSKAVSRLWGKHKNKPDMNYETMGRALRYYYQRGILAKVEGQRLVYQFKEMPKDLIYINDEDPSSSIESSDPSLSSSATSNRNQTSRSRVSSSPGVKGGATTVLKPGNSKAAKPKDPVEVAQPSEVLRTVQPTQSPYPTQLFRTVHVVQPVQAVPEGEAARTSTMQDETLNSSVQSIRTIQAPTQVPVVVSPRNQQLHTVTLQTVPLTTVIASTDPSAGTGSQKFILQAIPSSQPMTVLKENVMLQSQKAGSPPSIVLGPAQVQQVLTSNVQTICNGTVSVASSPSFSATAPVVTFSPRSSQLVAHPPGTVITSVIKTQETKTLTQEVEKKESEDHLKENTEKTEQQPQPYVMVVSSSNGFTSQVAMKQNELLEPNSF
# In short: as §1
# EHF = biological target: T5, EHF (Homo sapiens, UniProt Q9NZC4 1-300)
# T5 sequence: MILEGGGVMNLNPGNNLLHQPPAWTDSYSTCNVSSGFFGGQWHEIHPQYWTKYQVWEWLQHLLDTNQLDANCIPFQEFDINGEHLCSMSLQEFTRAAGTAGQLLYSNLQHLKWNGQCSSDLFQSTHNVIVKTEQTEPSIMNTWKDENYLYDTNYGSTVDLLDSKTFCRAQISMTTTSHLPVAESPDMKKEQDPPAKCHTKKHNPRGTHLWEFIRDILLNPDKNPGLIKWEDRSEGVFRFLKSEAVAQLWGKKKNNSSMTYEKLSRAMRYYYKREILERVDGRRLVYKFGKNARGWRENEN
# In short: as §1
# SPI1 = SPI1 (Homo sapiens, UniProt P17947 1-270)
# In short: as §1
# SPIB = SPIB (Homo sapiens, UniProt Q01892 1-262)
# Sequence of SPIB (Q01892 whole entry): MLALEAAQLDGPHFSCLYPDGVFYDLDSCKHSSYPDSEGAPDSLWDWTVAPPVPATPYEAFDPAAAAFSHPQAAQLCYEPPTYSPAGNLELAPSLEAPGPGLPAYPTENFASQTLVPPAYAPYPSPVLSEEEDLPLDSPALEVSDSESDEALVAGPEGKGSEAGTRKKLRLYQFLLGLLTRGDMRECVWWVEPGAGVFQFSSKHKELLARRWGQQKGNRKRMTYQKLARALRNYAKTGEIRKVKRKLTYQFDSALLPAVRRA
# In short: as §1
# ELK3 = biological target: T6, ELK3 (Homo sapiens, UniProt P41970 1-407)
# T6 sequence: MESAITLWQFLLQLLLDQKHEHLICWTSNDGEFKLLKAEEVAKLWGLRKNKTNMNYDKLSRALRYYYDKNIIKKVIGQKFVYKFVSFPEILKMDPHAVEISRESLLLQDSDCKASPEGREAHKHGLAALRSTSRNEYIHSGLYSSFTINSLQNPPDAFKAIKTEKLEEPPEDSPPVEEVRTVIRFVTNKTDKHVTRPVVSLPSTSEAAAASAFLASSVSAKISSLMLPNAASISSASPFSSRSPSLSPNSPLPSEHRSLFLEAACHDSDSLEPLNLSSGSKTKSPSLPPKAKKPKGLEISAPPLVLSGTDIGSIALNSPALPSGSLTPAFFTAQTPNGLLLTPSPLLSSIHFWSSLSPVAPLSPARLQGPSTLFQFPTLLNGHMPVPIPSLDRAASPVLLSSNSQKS
# In short: as §1
# FEV = biological target: T7, FEV (Homo sapiens, UniProt Q99581 1-238)
# T7 sequence: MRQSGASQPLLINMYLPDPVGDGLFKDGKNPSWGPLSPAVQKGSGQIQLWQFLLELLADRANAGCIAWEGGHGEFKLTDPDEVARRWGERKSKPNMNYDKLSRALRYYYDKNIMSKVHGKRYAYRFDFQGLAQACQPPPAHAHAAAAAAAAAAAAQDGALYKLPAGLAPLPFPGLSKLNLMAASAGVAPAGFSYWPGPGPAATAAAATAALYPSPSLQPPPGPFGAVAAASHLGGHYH
# In short: as §1
# ETV5 = ETV5 (Homo sapiens, UniProt P41161 1-510)
# Sequence of ETV5 (P41161 whole entry): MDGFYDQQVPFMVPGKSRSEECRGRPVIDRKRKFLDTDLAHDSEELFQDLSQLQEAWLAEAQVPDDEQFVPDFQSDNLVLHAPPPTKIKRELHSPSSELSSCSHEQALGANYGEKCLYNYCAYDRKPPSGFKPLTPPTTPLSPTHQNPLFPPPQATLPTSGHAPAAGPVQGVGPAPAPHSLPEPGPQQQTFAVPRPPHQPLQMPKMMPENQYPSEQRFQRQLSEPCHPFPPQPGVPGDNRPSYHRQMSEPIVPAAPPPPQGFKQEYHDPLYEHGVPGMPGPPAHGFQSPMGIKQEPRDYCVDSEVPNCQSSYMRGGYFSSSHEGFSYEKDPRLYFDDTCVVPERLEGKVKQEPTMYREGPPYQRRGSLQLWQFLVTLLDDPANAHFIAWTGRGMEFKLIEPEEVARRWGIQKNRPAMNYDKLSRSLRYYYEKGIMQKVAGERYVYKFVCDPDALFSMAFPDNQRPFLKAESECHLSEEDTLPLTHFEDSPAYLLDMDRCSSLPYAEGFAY
# In short: as §1
# SPIC = biological target: T8, SPIC (Homo sapiens, UniProt Q8N5J4 1-248)
# T8 sequence: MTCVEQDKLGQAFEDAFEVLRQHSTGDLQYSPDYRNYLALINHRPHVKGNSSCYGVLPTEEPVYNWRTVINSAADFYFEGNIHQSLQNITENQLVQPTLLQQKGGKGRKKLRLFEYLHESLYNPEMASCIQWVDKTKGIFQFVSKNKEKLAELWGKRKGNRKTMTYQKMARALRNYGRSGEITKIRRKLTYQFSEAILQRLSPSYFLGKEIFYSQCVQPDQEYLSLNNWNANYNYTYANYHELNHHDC
# In short: as §1
# ELF4 = ELF4 (Homo sapiens, UniProt Q99607 1-663)
# Sequence of ELF4 (Q99607 whole entry): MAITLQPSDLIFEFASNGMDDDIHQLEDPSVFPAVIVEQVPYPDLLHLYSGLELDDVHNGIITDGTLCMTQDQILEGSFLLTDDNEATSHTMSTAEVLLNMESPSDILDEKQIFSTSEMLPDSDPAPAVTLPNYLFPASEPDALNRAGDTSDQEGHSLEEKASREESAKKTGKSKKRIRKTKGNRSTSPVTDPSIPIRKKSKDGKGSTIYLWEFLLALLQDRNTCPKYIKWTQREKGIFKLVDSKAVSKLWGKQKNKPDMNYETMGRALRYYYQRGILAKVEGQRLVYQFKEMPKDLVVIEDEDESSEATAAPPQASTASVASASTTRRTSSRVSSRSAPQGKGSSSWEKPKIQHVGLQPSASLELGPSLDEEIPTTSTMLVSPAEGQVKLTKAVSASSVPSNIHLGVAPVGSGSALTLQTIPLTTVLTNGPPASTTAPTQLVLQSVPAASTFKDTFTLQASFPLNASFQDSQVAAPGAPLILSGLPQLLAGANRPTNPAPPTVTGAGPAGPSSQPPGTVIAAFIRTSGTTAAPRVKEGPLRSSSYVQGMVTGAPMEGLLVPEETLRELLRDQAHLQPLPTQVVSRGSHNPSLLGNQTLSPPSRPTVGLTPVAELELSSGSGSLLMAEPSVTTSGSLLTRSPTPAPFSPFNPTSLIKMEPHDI
# In short: as §1
# ELK4 = biological target: T9, ELK4 (Homo sapiens, UniProt P28324-2 1-405)
# T9 sequence: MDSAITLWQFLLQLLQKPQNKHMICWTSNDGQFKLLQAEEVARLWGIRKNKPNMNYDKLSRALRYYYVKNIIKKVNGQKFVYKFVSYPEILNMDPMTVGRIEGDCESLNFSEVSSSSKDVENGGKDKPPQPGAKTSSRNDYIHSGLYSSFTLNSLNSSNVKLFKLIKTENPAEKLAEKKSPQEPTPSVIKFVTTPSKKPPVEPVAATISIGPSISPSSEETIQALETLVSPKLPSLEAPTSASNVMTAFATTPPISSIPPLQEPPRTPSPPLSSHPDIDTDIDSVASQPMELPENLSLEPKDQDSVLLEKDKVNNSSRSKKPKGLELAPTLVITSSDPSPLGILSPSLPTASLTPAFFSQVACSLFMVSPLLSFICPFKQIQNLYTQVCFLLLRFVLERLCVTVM
# In short: as §1
# ETV2 = biological target: T10, ETV2 (Homo sapiens, UniProt O00321 1-342)
# T10 sequence: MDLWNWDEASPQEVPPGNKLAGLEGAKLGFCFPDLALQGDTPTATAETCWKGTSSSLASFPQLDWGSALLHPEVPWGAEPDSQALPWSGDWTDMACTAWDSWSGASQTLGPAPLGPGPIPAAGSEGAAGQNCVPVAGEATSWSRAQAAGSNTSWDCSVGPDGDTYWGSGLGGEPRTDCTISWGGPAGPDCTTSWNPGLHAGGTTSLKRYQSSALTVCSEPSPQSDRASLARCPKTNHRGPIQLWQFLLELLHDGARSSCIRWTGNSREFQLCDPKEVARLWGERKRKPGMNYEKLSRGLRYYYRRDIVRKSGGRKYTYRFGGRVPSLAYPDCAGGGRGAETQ
# In short: as §1
# ELF3 = biological target: T11, ELF3 (Homo sapiens, UniProt P78545 1-371)
# T11 sequence: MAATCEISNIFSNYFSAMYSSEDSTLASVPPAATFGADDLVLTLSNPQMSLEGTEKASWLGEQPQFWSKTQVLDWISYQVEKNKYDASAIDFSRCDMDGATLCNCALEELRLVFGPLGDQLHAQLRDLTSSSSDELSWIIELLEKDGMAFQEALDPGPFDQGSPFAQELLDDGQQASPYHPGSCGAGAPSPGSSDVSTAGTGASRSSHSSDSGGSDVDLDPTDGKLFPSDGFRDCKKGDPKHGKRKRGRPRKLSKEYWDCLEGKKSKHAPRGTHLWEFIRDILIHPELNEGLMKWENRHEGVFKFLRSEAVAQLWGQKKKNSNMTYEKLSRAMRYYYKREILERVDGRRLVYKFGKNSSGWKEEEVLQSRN
# In short: as §1
# ETV1 = ETV1 (Homo sapiens, UniProt P50549 1-477)
# Sequence of ETV1 (P50549 whole entry): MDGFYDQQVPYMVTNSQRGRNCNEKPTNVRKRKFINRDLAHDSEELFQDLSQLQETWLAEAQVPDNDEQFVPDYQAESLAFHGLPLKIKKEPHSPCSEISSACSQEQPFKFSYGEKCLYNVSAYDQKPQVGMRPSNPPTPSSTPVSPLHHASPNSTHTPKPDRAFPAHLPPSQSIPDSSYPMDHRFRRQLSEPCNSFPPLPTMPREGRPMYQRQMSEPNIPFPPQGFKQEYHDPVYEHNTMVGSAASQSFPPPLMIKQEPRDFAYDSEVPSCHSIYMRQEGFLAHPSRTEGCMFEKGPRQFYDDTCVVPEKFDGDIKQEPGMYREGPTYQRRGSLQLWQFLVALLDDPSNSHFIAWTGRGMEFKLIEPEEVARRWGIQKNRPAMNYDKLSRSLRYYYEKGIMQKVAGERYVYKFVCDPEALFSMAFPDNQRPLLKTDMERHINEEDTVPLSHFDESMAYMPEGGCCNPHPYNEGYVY
# In short: as §1
sequence,measurement,setting,value
CGACCG,binding signal,FLI1,"1.2 fold enrichment (6-mer frequency, TF over GST control)"
same,binding signal,ELK1,"1.19 fold enrichment (6-mer frequency, TF over GST control)"
same,binding signal,GABPA,"1.21 fold enrichment (6-mer frequency, TF over GST control)"
same,binding signal,ERG,"1.36 fold enrichment (6-mer frequency, TF over GST control)"
same,binding signal,ELF1,"1.17 fold enrichment (6-mer frequency, TF over GST control)"
same,binding signal,EHF,"1.11 fold enrichment (6-mer frequency, TF over GST control)"
same,binding signal,SPI1,"1.06 fold enrichment (6-mer frequency, TF over GST control)"
same,binding signal,SPIB,"1.07 fold enrichment (6-mer frequency, TF over GST control)"
same,binding signal,ELK3,"1.21 fold enrichment (6-mer frequency, TF over GST control)"
same,binding signal,FEV,"1.6 fold enrichment (6-mer frequency, TF over GST control)"
same,binding signal,ETV5,"1.19 fold enrichment (6-mer frequency, TF over GST control)"
same,binding signal,SPIC,"1.09 fold enrichment (6-mer frequency, TF over GST control)"
same,binding signal,ELF4,"1.28 fold enrichment (6-mer frequency, TF over GST control)"
same,binding signal,ELK4,"1.17 fold enrichment (6-mer frequency, TF over GST control)"
same,binding signal,ETV2,"1.35 fold enrichment (6-mer frequency, TF over GST control)"
same,binding signal,ELF3,"1.27 fold enrichment (6-mer frequency, TF over GST control)"
same,binding signal,ETV1,"1.26 fold enrichment (6-mer frequency, TF over GST control)"
